# Screens from PubChem.
# GPT2 inh – GPT2 alanine aminotransferase inhibition; Q8TD30; Recombinant GPT2, coupled pyruvate oxidase/HRP Amplex Red fluorescence; Potency, µM (series often up to 57.7 µM), most hits filed as inhibitors; 100,000 compounds, 0.25% hits; AID 1671188; further: nearly all actives have a fitted effect of over 60% in size
#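 GPT2 10ng/uL, a-KG 250uM, L-Ala 2mM, HEPES pH7.5 + 0.0001% Tween; 30 min RT. Then Amplex mix (PO/HRP/ThPP), 30 min RT dark, fluorescence. AOA 50uM used as positive control.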
# NPR1 antag – antagonists of human natriuretic peptide receptor Npr1; HEK293 hNpr1 GloSensor cGMP, ANP-stimulated luminescence; Potency, µM (highest dose often 46.3 µM), usual class: inhibitors; 76,000 compounds, 1.6% hits; AID 1347048; calls by dose curve; further: nearly all actives have a fitted effect of over 60% in size
#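 HEK293 cells stably expressing human Npr1 and cGMP GloSensor pGS-40F, loaded 2 h with 2% GloSensor reagent, given compound 30 min at room temperature. Luminescence read before and 20 min after 0.1 nM hNppA.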
# HEK cytotox – cytotoxic compounds in HEK 293 cells; HEK 293 viability, ATP luminescence (CellTiter-Glo), 48-72 h; 94,000 compounds, 6.6% hits; AID 1345083; Potency, µM (titrated, usually from 115 µM), usual class: inhibitors; further: nearly all actives have a fitted effect of over 60% in size
#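 Read-out: CellTiter-Glo ATP luminescence. Cells: HEK 293, 250 cells/well. Exposure: 48 or 72 hr, 37 degree Celsius.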
# FLuc inh – Photinus pyralis luciferase inhibition; purified P. pyralis luciferase, luminescence, biochemical; Potency, µM (highest dose often 115 µM), hits mostly inhibitors; 76,000 compounds, 2.5% hits; further: nearly all actives have a fitted effect of over 65% in size
# Target sequence (P08659 whole entry, looked up): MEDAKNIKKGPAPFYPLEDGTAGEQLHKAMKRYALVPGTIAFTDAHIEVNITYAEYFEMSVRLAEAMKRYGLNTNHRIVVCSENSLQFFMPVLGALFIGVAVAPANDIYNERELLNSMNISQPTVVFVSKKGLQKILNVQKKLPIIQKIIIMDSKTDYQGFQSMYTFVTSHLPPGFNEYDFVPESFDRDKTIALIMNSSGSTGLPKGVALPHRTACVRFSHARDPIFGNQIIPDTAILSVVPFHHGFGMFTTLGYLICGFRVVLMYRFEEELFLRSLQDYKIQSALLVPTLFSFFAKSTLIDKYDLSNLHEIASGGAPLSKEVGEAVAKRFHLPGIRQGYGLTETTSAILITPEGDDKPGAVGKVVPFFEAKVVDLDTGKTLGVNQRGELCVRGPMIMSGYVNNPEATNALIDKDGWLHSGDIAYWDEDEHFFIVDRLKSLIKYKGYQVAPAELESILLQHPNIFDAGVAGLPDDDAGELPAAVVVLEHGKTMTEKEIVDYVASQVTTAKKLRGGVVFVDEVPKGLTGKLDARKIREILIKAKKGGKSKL
#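 Biochemical qHTS: compound (6-point titration) added to 10uM D-luciferin plus 10uM ATP in Tris acetate pH 7.5 buffer with Mg, Tween-20 and BSA, then purified enzyme at 10nM; light output imaged.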
# NIH3T3 tox – cytotoxic compounds in NIH 3T3 cells. NIH 3T3 viability, CellTiter-Glo ATP luminescence, 48-72 h. Potency, µM (top dose mostly 96.7 µM), usual class: inhibitors. 94,000 compounds, 4.3% hits; further: nearly all actives have a fitted effect of over 55% in size
#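 Mouse fibroblast NIH 3T3 cells, 400 per well, received compound via pintool and were incubated for 48 or 72 hr prior to CellTiter-Glo ATP luminescence measurement.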
# Numbers stand for hits; . = inactive; ? = inconclusive; / = no result shown; ! = not active in a repeat. This is a sample that favours compounds with a hit; in the whole collection about 10% have one here. Unless noted, the call rests on the fitted dose curve; in most records, active means well fitted curve in the direction sought with a large enough effect; inconclusive means small, poorly fitted or top-dose-only effect, or another doubt; inactive means no such curve, though single readings can be large; an effect the other way counts as inactive or inconclusive.
SMILES,GPT2 inh,NPR1 antag,HEK cytotox,FLuc inh,NIH3T3 tox
CC[C@H]1CN(C(=O)Nc2cccc(OC)c2)CC[C@H]1CC(=O)NCc1ccccc1,.,.,.,.,.
O=C(NC1CC1)c1ccccc1OCC1CCCN(Cc2cccc3[nH]ccc23)C1 (configuration not stated),.,.,35µM,.,.
O=c1c2nc(OCc3ccc(F)cc3)ccc2ncn1C1CC1,.,.,?,.,?
O=C(NC1CCNCC1)c1cc(C2CC2)nc2c1c(C1CCCN1)nn2-c1ccccc1 (configuration not stated),.,/,44.7µM,/,22.4µM
CC(C)C[C@@H]1N[C@H](C(=O)NCCN(C)C)Cc2cn(Cc3ccncc3)c3cccc1c23,.,.,40µM,.,28µM
COc1cc(OC)cc(C(=O)NC2CCCN(c3cc(-c4ccc(F)cc4)[nH]n3)C2)c1 (configuration not stated),.,.,45µM,?,?
O=C(c1cc(Cl)ccc1F)N1CCC[C@H]1c1nc(-c2ccc(F)cc2)no1,.,.,79µM,.,?
COc1ccc(N2CCN(c3nc(C(=O)N4CCN(C)CC4)cs3)CC2)cc1,?,.,?,.,.
O=C(Cc1c[nH]c2ncc(-c3ccc(F)cc3)cc12)NCc1cccnc1,.,?,?,?,?
O=C(Nc1cccc(Br)c1)N1CCC2(CC1)SCC(=O)N2Cc1ccco1,.,?,28.2µM,?,15.8µM
COc1cccc(-c2ccc(C(=O)N3CCC(C(=O)NCC(F)(F)F)CC3)cc2)c1,.,/,?,/,?
CCCN1CCC(N2CCC3(CC2)CC(C(=O)N2CCOCC2)N(C)C3)CC1 (configuration not stated),.,/,.,/,.
COc1ccc(Cl)cc1C(=O)N1CCC(Cc2nc(-c3cnccn3)no2)CC1,.,.,.,.,?
CSCCNC(=O)c1cc(-c2ccc(Cl)cc2Cl)nc2c1cnn2C,.,/,?,/,?
CN(C)c1cccc(-c2cc3c(cn2)CN(Cc2cccnc2)CCN3)c1,.,.,?,?,?
CC1(COCC2CC2)COc2ccc(C(=O)NCc3ccccc3)cc2N1 (configuration not stated),.,.,?,.,?
CN1Cc2sccc2C(c2ccc(O)c(O)c2)C1 (configuration not stated),4µM,/,/,/,/
O=C(c1ccc(Cl)cc1)N1CCN(c2nccc(Nc3ccccc3Cl)n2)CC1,.,/,22.4µM,/,?
CC(CN1c2ccccc2Sc2ccccc21)N(C)C (configuration not stated),10µM!,/,/,/,/
Cc1noc(-c2ccc(OC3CN(C(=O)Nc4ccccc4)C3)cc2)n1,.,12.6µM,?,?,.
CC(=O)N1CCN(c2cc(-c3noc([C@@H]4CCCN4Cc4ccc(C(F)(F)F)cc4)n3)ccn2)CC1,.,.,28.2µM,.,.
C=CCCC(CN1CCCC1)Oc1ccc(C(=O)N2CCCC2)cn1 (configuration not stated),.,.,.,.,.
COc1cccc(N2C(=O)NC(=NC3CCCC3)C23CCCN([S+](=O)([O-])c2cccc(C(F)(F)F)c2)C3)c1 (configuration not stated),.,/,?,/,?
Cc1noc(C)c1-c1cc(-c2ccccc2F)cn2cncc12,.,.,79.4µM,.,?
O=C1C(Oc2ccc(F)cc2)C2(CCCCC2)N1Cc1ccc(F)cc1 (configuration not stated),.,/,40µM,/,25µM
SMILES,GPT2 inh,NPR1 antag,HEK cytotox,FLuc inh,NIH3T3 tox
FC(F)(F)Oc1cccc(CN2CCNc3cc(Nc4cccnc4)ncc3C2)c1,.,.,?,?,?
COCCNc1ncc(-c2cccc(N)c2)c2c1OCC2,.,.,?,25µM,?
CC(=O)N1CCN(c2nc3c(s2)CC(C(=O)Nc2cc(Cl)ccc2F)CC3)CC1 (configuration not stated),.,.,39.8µM,.,?
Cc1nc2cccnc2n1CC1CCCN(S(=O)(=O)c2cccc(F)c2)C1 (configuration not stated),.,.,35µM,.,?
O=C(C1CCCN1C(=O)c1ccccc1)N1CCC(N2CCCC2=O)CC1 (configuration not stated),.,/,.,/,.
Cc1ccc(C2Cn3cnc(C(=O)N4CCC(C(=O)NC(C)c5ccccc5)CC4)c3CO2)cc1 (configuration not stated),.,.,.,28.2µM,.
CC(C)(C)C(=O)N1CCC2(CC1)CCN(Cc1cccs1)c1ccccc1O2,.,.,35.5µM,.,?
COc1ccccc1-n1c(=O)c(C(=O)N2CCN(c3ncccn3)CC2)nc2cccnc21,.,/,.,/,.
COc1cccc(-c2nc(N3CCOCC3)cc3c2CN(C)C3=O)c1OC,.,.,?,.,?
CNC(=O)c1cc2cc(-c3c(C)noc3C)nc(-c3cccc(CO)c3)c2o1,.,.,?,.,?
CCCCN1CCN(C(=O)c2csc(N3CCN(c4cccc(Cl)c4)CC3)n2)CC1,.,.,22.4µM,.,?
CCc1ccc(C(=O)N2CCC(Oc3nccnc3N(C)C)C2)cc1 (configuration not stated),?,.,?,?,.
COc1ccc(C(=O)Nc2ccc(-c3noc([C@@H]4CCCN4Cc4cnc5ccccc5c4)n3)cn2)cc1,.,12.6µM,22.4µM,?,28.2µM
Cc1ccc(Nc2ccnc(N3CCC(NC(=O)c4ccc(F)cc4)CC3)n2)cc1,.,/,?,/,35µM
N#CC1CCN(C(=O)C2CCCCN2Cc2ccc(-c3ccsc3)cc2)CC1 (configuration not stated),.,/,?,/,?
Cc1cc(=O)n(CC(=O)Nc2cc(F)ccc2F)c(N2CCc3ccccc3C2)n1,.,.,?,.,?
Cc1ccc(-n2nc(C)c([C@@H]3C=C[C@@H](NCc4ccc(N(C)C)cc4)C3)c2C)cc1Cl,.,?,8.9µM,25µM,7.9µM
Cc1ccc(C2Cn3cnc(C(=O)N4CCC(C(=O)NCCCc5ccccc5)CC4)c3CO2)cc1 (configuration not stated),.,.,.,31.6µM,.
COc1ccccc1Nc1ccnc(N2CCC(N[S+](=O)([O-])c3ccc(C)cc3)CC2)n1,.,/,32µM,/,?
O=C(NC1CCCN(c2ccnc3ccnn23)C1)c1ccc(Cl)cc1 (configuration not stated),.,/,39.8µM,/,?
COc1ccc(C(=O)N2CC(CNC(=O)N3CCCC3)C3(CCOCC3)C2)cc1 (configuration not stated),.,/,.,/,.
O=C(NC1CCCC1)c1csc(N2CCN(c3cccc(Cl)c3)CC2)n1,.,.,35.5µM,.,?
CCCC1CN(Cc2ccc3c(c2)OCO3)C(=O)c2ccc(C)nc2O1 (configuration not stated),.,/,?,/,?
O=C(c1ccccc1)N1CCN(c2nccc(Nc3ccccc3Cl)n2)CC1,.,/,?,/,?
CN1C(=O)C(c2ccccc2)CC12CCN(Cc1ccc(F)c(F)c1)CC2 (configuration not stated),.,.,?,.,?
COc1ccc(NC(=O)CCC2CCCN(C(=O)CC3=CCCCC3)C2)cc1Cl (configuration not stated),.,?,?,?,.
